From the supplement of paper PMC11624193, “Coupling cellular drug-target engagement to downstream pharmacology with CeTEAM” (Nature Communications, 2024)
Unmarked numbers belong to inactive results.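 How the source made its calls: active = log2 fold change beyond 2 SD from the library mean after excluding viability outliers; inactive = within 2 SD.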

The compounds below were run against PARP1 L713F-nLuc biosensor (HCT116) (UniProt P09874) (assay: PARP1 L713F-nLuc/akaLuc ratio relative to DMSO control (biosensor stabilization) (fold change); higher = more PARP1 biosensor stabilization (target engagement / stabilizer), active = hit call of the paper). Conditions: stock concentration (mM; final µM = stock mM x 1): 10; 24 h.
PARP1 L713F-nLuc biosensor (HCT116), sequence (P09874 whole entry L713F, looked up): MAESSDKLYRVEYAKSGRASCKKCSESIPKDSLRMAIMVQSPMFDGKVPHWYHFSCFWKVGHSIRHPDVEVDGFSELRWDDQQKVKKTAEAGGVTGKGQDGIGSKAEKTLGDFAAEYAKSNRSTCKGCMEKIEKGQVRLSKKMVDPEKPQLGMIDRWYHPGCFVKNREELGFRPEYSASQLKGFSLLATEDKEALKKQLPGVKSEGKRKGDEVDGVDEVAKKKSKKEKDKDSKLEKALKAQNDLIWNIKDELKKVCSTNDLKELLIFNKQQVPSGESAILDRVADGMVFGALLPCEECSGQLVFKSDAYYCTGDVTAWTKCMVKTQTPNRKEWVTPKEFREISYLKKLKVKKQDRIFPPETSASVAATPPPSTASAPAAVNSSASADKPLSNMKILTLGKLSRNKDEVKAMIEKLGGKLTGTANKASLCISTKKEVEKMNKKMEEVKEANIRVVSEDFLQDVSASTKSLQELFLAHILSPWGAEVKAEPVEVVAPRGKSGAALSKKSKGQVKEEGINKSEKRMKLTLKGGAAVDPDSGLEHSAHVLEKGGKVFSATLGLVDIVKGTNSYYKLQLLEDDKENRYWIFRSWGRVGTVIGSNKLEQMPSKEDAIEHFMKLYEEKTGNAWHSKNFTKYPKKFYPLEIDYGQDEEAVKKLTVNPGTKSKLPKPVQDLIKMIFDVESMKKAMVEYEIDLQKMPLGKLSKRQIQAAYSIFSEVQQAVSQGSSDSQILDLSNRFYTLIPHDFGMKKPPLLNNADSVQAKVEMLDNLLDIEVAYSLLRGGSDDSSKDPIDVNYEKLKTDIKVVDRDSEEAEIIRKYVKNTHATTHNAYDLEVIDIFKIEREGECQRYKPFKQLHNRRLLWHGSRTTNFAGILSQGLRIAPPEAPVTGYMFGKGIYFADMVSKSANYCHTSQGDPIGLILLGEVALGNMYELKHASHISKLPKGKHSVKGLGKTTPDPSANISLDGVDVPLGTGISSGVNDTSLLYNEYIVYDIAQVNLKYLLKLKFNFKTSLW

Compound | PARP1 L713F-nLuc/akaLuc ratio
CCN(CCCOc1ccc2c(Nc3cc(CC(=O)Nc4cccc(F)c4)[nH]n3)ncnc2c1)CCOP(=O)(O)O [Barasertib] | 1.15
N#Cc1c[nH]c2ccc(-c3ccc(-c4c(O)cccc4O)cc3)cc12 | 0.933
Nc1nc(N)c2nc(-c3cccc(O)c3)c(-c3cccc(O)c3)nc2n1 | 1.46
CC(O)c1cc(C(=O)N[C@@H](C)Cn2ccc(-c3ccc(C#N)c(Cl)c3)n2)n[nH]1 (stereo not given in full) [Darolutamide (ODM-201)] | 0.613
COc1ccc(/C=C/C(=O)NO)c(-c2ccc(-c3ccccc3)cc2)c1 | 0.65
